# An excerpt weighted towards active compounds, which were near 21% of everything screened.
# NS1 inh = qHTS Assay for Inhibitors of Influenza NS1 Protein Function; Potency, µM (series often up to 46.1 µM), for the others: top-dose activity, positive = more growth; hit rate 0.4% among 270,000; AID 2326, 2010; calls by dose curve; note: potency is the fitted concentration of half-maximal effect; actives are rising curves; nearly all actives have a fitted effect of over 50% in size
#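 Recovery from NS1-induced slow growth read by OD600 in budding yeast switched to galactose assay medium (pH 6.0, -URA) at 1:100 dilution. Compound 23 nl per well; the matching strain lacking NS1 serves as control.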
# Sm TGR block = qHTS Assay for the Inhibitors of Schistosoma Mansoni Peroxiredoxins | hit rate 3% among 360,000 | purified TGR, DTNB reduction, TNB absorbance 405 nm | AID 485364, 2010 | Schistosoma mansoni thioredoxin glutathione reductase (TGR), Q962Y6 | Potency, µM (top dose mostly 114 µM), inactives show top-dose activity change, negative = inhibition, most hits filed as inhibitors; note: potency is the fitted concentration of half-maximal effect; % is set by controls: 0 for no effect and ±100 for the full control effect; nearly all actives have a fitted effect of over 60% in size
#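 TGR 20 nM + NADPH 100 uM (dispensed conc.), cpd preinc 15 min RT; start with NADPH (500 uM addition) then DTNB (15 mM addition). Kinetic TNB absorbance, 405 nm filter. Four-parameter Hill fit across titration.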
# Shiga toxin inh = A qHTS for Small Molecule Inhibitors of Shiga Toxin; Vero cells, Shiga toxin protein synthesis inhibition reporter; inhibition, % at 38.7 µM; hit rate 9.2% among 290,000; in the data active = inhibition mostly above about 28%, no sharp cut-off; inactive = mostly below about 43%; note: 0% is about no effect
# Pf growth 48h = Primary qHTS for delayed death inhibitors of the malarial parasite plastid, 48 hour incubation; P. falciparum luciferase growth in erythrocytes, 48 h; Potency, µM (series often up to 28.7 µM), inactives show at the top dose activity change, negative = inhibition, hits mostly inhibitors; hit rate 5.9% among 310,000; AID 504832, 2011; note: potency is the fitted concentration of half-maximal effect; % is set by controls: 0 for no effect and ±100 for the full control effect
#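 Compounds are pin-transferred into medium, infected erythrocytes (2% hematocrit, 0.1% parasitemia final) are added, and plates sit one parasite generation at 37 C in 5% CO2. Detection reagent is then added and luminescence measured.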
# Pf growth 96h = Primary qHTS for delayed death inhibitors of the malarial parasite plastid, 96 hour incubation; hit rate 6.9% among 320,000; Potency, µM (series often up to 28.7 µM), inactives show top-dose activity change, negative = inhibition, actives largely listed as inhibitors; P. falciparum luciferase reporter growth, 96 h; note: potency is the fitted concentration of half-maximal effect; % is set by controls: 0 for no effect and ±100 for the full control effect
#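 Delayed-death screen, second-generation endpoint: infected erythrocytes, 2% hematocrit, 0.05% parasitemia final; 96 hours at 37 C, 5% CO2; luciferase detection reagent; luminescence decrease equals reduced growth.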
# Cycloheximide cs = Cycloheximide Counterscreen for Small Molecule Inhibitors of Shiga Toxin | max response, % | hit rate 12% among 300,000 | cell reporter, cycloheximide protein synthesis inhibition counterscreen | AID 2314, 2010; in the data active = max response mostly above about 13%, no sharp cut-off; inactive = mostly below about 14%; note: read at 38.3 µM for the half of the compounds with a filed dose; 0% is about no effect
# * = called active by the depositor; ? = inconclusive; / = no result given. Unless noted, calls come from the whole dose curve; as a rule, active = well fitted curve in the direction sought with a large enough effect; inconclusive = small, poorly fitted or top-dose-only effect, or another doubt; inactive = no such curve, though single readings can be large; an effect the other way counts as inactive or inconclusive.
SMILES,NS1 inh,Sm TGR block,Shiga toxin inh,Pf growth 48h,Pf growth 96h,Cycloheximide cs
COc1ccc(NS(=O)(=O)c2cc3[nH]c(=O)c(=O)[nH]c3cc2C)cc1Cl,/,-12%,/,/,/,/
Cc1ccccc1C(=O)O/N=C(\c1ccccc1)c1ccccn1,-27%,-7%,-4,-4%,17%,8
COc1ccc(C)cc1NC(=O)C(Sc1nnc(-c2ccncc2)n1-c1ccc(Cl)cc1)c1ccccc1 (stereo unspecified),?,-3%,13,?,10µM*,-5
CCN(CC)S(=O)(=O)c1ccc(N2CCOCC2)c(NC(=O)c2cc(=O)[nH]c3ccccc23)c1,-15%,0%,-11,-19%,-22%,-3
COc1cc(C(=O)NCc2ncccc2C)ccc1OC1CCN(C(C)=O)CC1,-2%,?,17,20%,15µM*,1
COc1ccc(CCC(=O)NNC(=O)c2ccccn2)cc1OC,/,-2%,/,?,?,/
FC(F)Sc1ccc(Nc2ncnc3nc[nH]c23)cc1,6%,-5%,11*,66%,0%,36*
CCC(=O)Nc1cc(ON=C(C)C)cc([N+](=O)[O-])c1,-26%,0%,-12,43%,-24%,-3
Nn1c(SCC(=O)Nc2nc3ccccc3s2)nncc1=O,7%,-8%,40,13%,55%,23*
O=C(NCc1ccccn1)Nc1cccc(F)c1,-1%,-2%,39*,-4%,13%,26*
CCC(c1nnnn1C(C)(C)CC)N(CCN1CCOCC1)Cc1cc2cc(C)ccc2[nH]c1=O (stereo unspecified),-1%,0%,-9,/,?,-2
CNC1C(O)C(OC2C(NC(=O)C(O)CN)CC(N)C(OC3OC(CN)C(O)C(O)C3O)C2O)OCC1(C)O (stereo unspecified),/,/,/,0%,-4%,/
CCOC(=O)c1cccc(NC(=O)Nc2ccc(OCC)cc2)c1,/,15%,108*,241%,?,39*
N#CCC(=O)N/N=C\c1ccccc1OC/C=C/c1ccccc1,2%,3%,77*,20%,62%,50*
COc1cc2ncnc(NCc3ccc4c(c3)OCO4)c2cc1OC,-1%,4%,-5,12µM*,?,-1
COc1cc(/C=N/NC(=O)c2cc(-c3ccc4c(c3)OCO4)n[nH]2)ccc1O,8%,-8%,36,40%,?,16*
CCC(=O)Nc1ccc(CC)cc1-c1nc2ccccc2n(Cc2ccccc2)c1=O,/,-4%,/,/,/,/
C=CCOc1ccc(CNc2ccc3[nH]c(=O)[nH]c3c2)cc1OC,/,-25%,16,-3%,-109%,5
Cn1c(CCC(=O)Nc2ccc(F)cc2)nc2cc(S(=O)(=O)N3CCOCC3)ccc21,/,1%,/,-25%,?,/
COC(=O)c1cc(NC(=O)c2cc3sccc3n2Cc2ccc(Cl)cc2)cc(C(=O)OC)c1,/,8%,/,/,/,/
O=C(CCCCCBr)N1CCC(CC2CC(c3ccc(Cl)cc3)=NO2)(C(=O)NCC2CCCCC2)CC1 (stereo unspecified),11%,7%,-9,?,3.3µM*,-1
O=C(O)[C@H](O)[C@@H](O)[C@H](O)[C@H](O)CO,/,/,/,-8%,-5%,/
Cc1c(Cl)cnc(NC(=O)COC(=O)c2ccncc2)c1Cl,/,?,/,?,-17%,/
CCOc1ccc(CC(=O)NCc2ccc3c(c2)CCN3C(C)=O)cc1OCC,/,-7%,/,/,/,/
Cc1c(F)cccc1NS(=O)(=O)c1cccs1,/,10%,/,/,/,/
SMILES,NS1 inh,Sm TGR block,Shiga toxin inh,Pf growth 48h,Pf growth 96h,Cycloheximide cs
O=C(NCC1(c2ccccc2)CCCC1)c1ccc(Br)o1,-33%,-10%,-5,?,40%,-1
COc1ccccc1CN(Cc1ccco1)c1cnc(S(C)(=O)=O)nc1C(=O)Nc1ccccc1Cl,/,0%,/,/,/,/
O=C(C1=C[C@H](C2CCCCC2)C[C@H](OCCCCO)O1)N1CCN(Cc2ccccc2)CC1,-8%,35µM*,-4,?,?,-3
CCOC(=O)c1ccc(NC(=O)COc2ccc(S(=O)(=O)NC(C)CC)cc2)cc1 (stereo unspecified),-15%,1%,-10,?,10µM*,5
CC(C)(C)c1ccc(C(=O)Nc2ccc(S(N)(=O)=O)cc2)cc1,-4%,-3%,14,?,?,7
Clc1cccc(-c2cc3nc4c(c(NCc5ccco5)n3n2)CCCC4)c1,-89%,9%,131*,-77%,?,47*
C(=N\Nc1ccccn1)/c1cccnc1,5%,3%,/,32%,?,24*
N#Cc1cccc(NC(=O)CCNS(=O)(=O)c2ccc3c(c2)CCN3C(=O)C2CC2)c1,/,-13%,/,/,/,/
Cc1ccccc1CCNC(=O)C1CCC(=O)N(CCc2cccc(F)c2)C1 (stereo unspecified),-2%,-16%,10,-18%,2%,12
NNC(=O)c1ccc2nc(-c3ccc(Br)cc3)cn2c1,/,-1%,57,?,-65%,30*
COc1cccc2cc(C(=O)NCc3ccco3)c(=Nc3ccc(C(=O)O)cc3)oc12,-6%,-4%,196*,/,?,76*
O=C(O)/C=C/C(=O)Nc1ccccc1SC(F)(F)C(F)(F)C(F)(F)F,-4%,45µM*,-5,0%,24%,-3
CCOc1ccc(C2c3c(oc4ccccc4c3=O)C(=O)N2CCCN2CCOCC2)cc1 (stereo unspecified),?,35µM*,19,?,/,18
O=C(NNc1ccccc1F)c1ccccc1,-1%,-7%,22,4%,13%,5
COc1ccc(C(=O)C[n+]2ccc3c(c2)nc(-c2ccc(OC)cc2OC)n3C)cc1,-9%,1%,-7,12µM*,4.1µM*,2
O=C(OCc1ccc(Br)cc1)c1cccnc1,-51%,-17%,3,4%,17%,-3
CCOC(=O)CNC(=O)CSc1nnc(C)c(=O)[nH]1,-7%,-1%,9,6%,22%,-2
COc1ccc(S(=O)(=O)N2CCOCC2)cc1C(=O)N1CCCCC1,14%,0%,-4,5%,?,-1
COc1ccc(C(CNC(=O)c2oc3ccccc3c2C)N2CCCC2)cc1 (stereo unspecified),/,-6%,/,9.3µM*,9.3µM*,/
COC(=O)N1CCCc2cc(S(=O)(=O)N3CCN(c4ccccc4)CC3)ccc21,/,12%,/,/,/,/
O=C(Nc1cccc(-c2cccc(Cl)c2)c1)C1CCN(CC2CCOC2)CC1 (stereo unspecified),-15%,-18%,-5,8.3µM*,23%,-4
COc1ccc(N(C(=O)c2cccc([N+](=O)[O-])c2)S(=O)(=O)c2cccs2)cc1,3%,-12%,14,8%,5%,-2

# High-throughput results: PubChem BioAssay, National Center for Advancing Translational Sciences (NCATS)
